Source: PubChem BioAssay (National Center for Advancing Translational Sciences (NCATS))
In the library only some 11% were active in any assay of this set; here they are far more common.
FLuc inh – firefly luciferase inhibition. Potency, µM (top dose mostly 57.1 µM), hits mostly inhibitors. P08659. 72,000 tested, 2.2% active. purified firefly luciferase, luminescence, 8 min. AID 411; note: nearly all actives have a fitted effect of over 40% in size
Target sequence (P08659 whole entry, looked up): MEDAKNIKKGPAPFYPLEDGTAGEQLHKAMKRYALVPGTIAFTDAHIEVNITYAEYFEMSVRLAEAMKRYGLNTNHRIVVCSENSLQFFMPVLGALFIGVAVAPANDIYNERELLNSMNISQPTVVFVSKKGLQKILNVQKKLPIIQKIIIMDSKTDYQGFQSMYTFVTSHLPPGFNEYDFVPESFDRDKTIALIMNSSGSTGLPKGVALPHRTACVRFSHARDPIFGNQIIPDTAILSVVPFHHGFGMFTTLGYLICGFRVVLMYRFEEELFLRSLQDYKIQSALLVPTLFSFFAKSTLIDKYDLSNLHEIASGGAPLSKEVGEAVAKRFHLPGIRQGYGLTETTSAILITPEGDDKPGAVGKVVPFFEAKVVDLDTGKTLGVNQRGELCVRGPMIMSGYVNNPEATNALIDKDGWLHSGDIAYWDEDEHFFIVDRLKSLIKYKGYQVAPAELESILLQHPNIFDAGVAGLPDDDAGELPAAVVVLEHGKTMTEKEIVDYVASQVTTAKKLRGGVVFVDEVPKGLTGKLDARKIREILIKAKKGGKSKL
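Inhibition of light generation by firefly luciferase from ATP and luciferin was profiled with concentration-response curves per sample, ATP held at 10 uM within the enzyme's linear range. Plates were read by luminescence after an 8-minute ambient incubation.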
HADH2 inh – inhibitors of human HADH2 dehydrogenase | 73,000 tested, 3.4% active | recombinant HADH2, NADH fluorescence, beta-hydroxybutyryl-CoA | Potency, µM (highest dose often 57.1 µM), hits mostly inhibitors | Q99714; note: nearly all actives have a fitted effect of over 60% in size
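E. coli-expressed His-tagged HADH2 tested at 20 nM in alkaline Tris buffer (pH 9.0); oxidation of 90 uM beta-hydroxybutyryl-CoA with 1 mM NAD+ tracked fluorimetrically for 4 min.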
Bst PK mod – modulators of Bacillus stearothermophilus pyruvate kinase; 51,000 tested, 1.2% active; Potency, µM; purified pyruvate kinase, luminescence ATP production; ribose 5-phosphate activator present at AC10; in the data active = potency below about 11 µM; inconclusive = mostly about 12 µM to 25 µM;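 the screen sought inhibitors and activators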
ERK AVP block – blocks ERK signaling stimulated by vasopressin | HEK293-V1b, vasopressin-stimulated pERK AlphaScreen | Potency, µM (series often up to 57.5 µM), hits mostly inhibitors | 72,000 tested, 0.99% active | AID 995; note: nearly all actives have a fitted effect of over 55% in size
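Overnight-seeded V1b-HEK293 cells in 1% FBS got compound, then vasopressin (25 nM final, 5 min, 37C), then lysis buffer. AlphaScreen detection of phospho-ERK; activity normalized to basal and full-stimulation controls.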
ALOX15 inhib – blocks human 15-lipoxygenase activity | P16050 | purified 15hLO-1, xylenol orange hydroperoxide absorbance | Potency, µM (highest dose often 57.1 µM), usual class: inhibitors | 74,000 tested, 1.4% active | AID 887; note: nearly all actives have a fitted effect of over 55% in size
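Purified human 15hLO-1 (40 nM final) in 25 mM Hepes pH 7.5, 0.01% Triton X-100 was preincubated with compound 15 min at room temperature, then reacted 6 min with 50 uM arachidonic acid; hydroperoxide detected by Fe-XO, 573/405 nm absorbance ratio.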
HSD17B inh – inhibitors of human HSD17B10 dehydrogenase; 75,000 tested, 7.6% active; Q99714; recombinant HSD17B10, NADH fluorescence kinetic; Potency, µM (titrated, usually from 57.1 µM), most hits filed as inhibitors;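 note: the protocol describes HADH2 (HSD17B10) and not the HSD17B4 of the title; nearly all actives have a fitted effect of over 70% in size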
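20 nM HADH2, pH 9.0 Tris/Tween; cpd preinc 15 min RT; start w/ 1 mM NAD+ + 90 uM b-hydroxybutyryl-CoA; kinetic fluor ex360/em450 q30s x 4 min; delta last-first.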
Of the large screens only hits and unclear results are named; the others gave an inactive call. Unless noted, calls come from the whole dose curve; as a rule, active = well fitted curve in the direction sought with a large enough effect; inconclusive = small, poorly fitted or top-dose-only effect, or another doubt; inactive = no such curve, though single readings can be large; an effect the other way counts as inactive or inconclusive.

COc1ccccc1Oc1c(C)oc2c(CN3CCN(CCO)CC3)c(O)ccc2c1=O	HADH2 inh inconclusive, HSD17B inh 32µM
COc1ccc2c(=O)cc(-c3ccc(O)cc3)oc2c1	HADH2 inh inconclusive, HSD17B inh 31.6µM (no result: Bst PK mod)
Clc1ccc(-c2nn3c(Cn4cnc5ccccc54)nnc3s2)c(Cl)c1	HADH2 inh 0.32µM, HSD17B inh 20µM
Cc1cc(C)n(-c2ncnc3sc4c(c23)CCCC4)n1	HSD17B inh 25.1µM
COc1cc2ccc([C@H](C)NCC#N)cc2cc1OC	none (no result: Bst PK mod)
N#CCSc1n[nH]c2nc3c(c(=O)n12)C1(CCCC1)Cc1ccccc1-3	HADH2 inh 31.6µM, ALOX15 inhib inconclusive, HSD17B inh 31.6µM
COc1ccccc1N1C(=O)N(C(C)=O)C2C1Nc1ccccc1N2C (stereo not given)	HADH2 inh inconclusive, ERK AVP block 25.1µM, ALOX15 inhib inconclusive (no result: Bst PK mod)
c1ccc(CN2CCN(CCCNc3ccc4nnc(-c5ccccc5)n4n3)CC2)cc1	ERK AVP block 40µM, HSD17B inh inconclusive (no result: Bst PK mod)
COc1c2ccoc2nc2c(OC)c(OC[C@H](O)C(C)(C)O)ccc12	HADH2 inh 40µM, HSD17B inh 13µM (no result: Bst PK mod)
CCSc1nc(-c2ccc(OC)cc2)ccc1C#N	HSD17B inh 31.6µM (no result: Bst PK mod)
COCCNC(=O)C1(C)C=CCN1C(C)=O (stereo not given)	none (no result: FLuc inh, Bst PK mod)
CC1CN(C(c2ccco2)c2sc3ncnn3c2O)CC(C)O1 (stereo not given)	HADH2 inh inconclusive, HSD17B inh 25µM (no result: Bst PK mod, ERK AVP block)
Nc1ccc2oc(=O)c3ccccc3c2c1	Bst PK mod inconclusive, ERK AVP block 10µM
COc1ccc(Oc2ncc3ncc(=O)n(Cc4cccc(OC)c4)c3n2)cc1	none (no result: Bst PK mod)
CNc1nc(-c2ccc(N(C)C)cc2)nc2ccccc12	HADH2 inh inconclusive, ALOX15 inhib inconclusive, HSD17B inh 20µM (no result: Bst PK mod)
COc1ccc(C2Nc3ccccc3C(=O)N2Cc2ccco2)cc1COc1ccc(NC(C)=O)cc1 (stereo not given)	HADH2 inh inconclusive, ALOX15 inhib 16µM, HSD17B inh 32µM
O=C(c1ccco1)N1CCC2(CC1)CCN(c1cccc(-c3ccccc3)c1)CC2	none (no result: Bst PK mod)
O=C1C=C[C@@H](O)[C@H]2[C@@H]3C(=O)N(Cc4ccccc4)C(=O)[C@@H]3CC[C@H]12	none (no result: Bst PK mod)
CC(C)(CO)[C@H](O)C(=O)NCCCO	none (no result: Bst PK mod)
O=C(O)Cn1nc(-c2ccccc2)c2ccccc21	HADH2 inh inconclusive, HSD17B inh inconclusive (no result: Bst PK mod, ERK AVP block)
CN(C)Cc1ccccc1-c1ccc2ncnc(NC3CC3)c2c1	none (no result: Bst PK mod)
CCOc1ccc(NC(=O)c2oc3ccccc3c2NC(=O)CC)cc1	Bst PK mod 5.4, HSD17B inh inconclusive
O=C(Nc1cccc(F)c1)N1CC2(CCN(C(=O)c3cccc(F)c3)CC2)C1	none (no result: Bst PK mod)
COc1ccccc1OCCn1c(CO)nc2ccccc21	ERK AVP block inconclusive
Cc1ccc2[nH]c3c(NCCCN4CCCC4=O)ncnc3c2c1	HSD17B inh 16µM (no result: Bst PK mod)
CCOc1ccc(Nc2cc(C)nc(N3CCOCC3)n2)cc1	Bst PK mod 1.4, HSD17B inh inconclusive
COc1cc(S(=O)(=O)N2CCN(Cc3ccccc3)CC2)ccc1Br	none
N#Cc1nc(Cc2ccccc2)oc1N1CCN(c2ccccc2)CC1	ERK AVP block 25µM
Cc1ccc(C)n1-c1ccc(N2CCOCC2)nc1	HADH2 inh 32µM, HSD17B inh 25µM
NC(=O)NC(N)=O	none (no result: FLuc inh, Bst PK mod)
CC1(C)CC(N=C=O)CC(C)(CN=C=O)C1 (stereo not given)	none (no result: FLuc inh, Bst PK mod)
C[N+](C)(C)c1ncnc2c1ncn2[C@@H]1C[C@H](O)[C@@H](CO)O1	none (no result: Bst PK mod)
CC(=O)OCCCCON1C(=O)c2ccccc2C1=O	none
O=C(NCCN1CCOCC1)c1ccc(Cc2nc3ccccc3[nH]2)cc1	none (no result: FLuc inh, Bst PK mod, ERK AVP block)
COc1ccc(NC(=O)c2cc3cc(OC)ccc3oc2=N)cc1	HSD17B inh 32µM (no result: Bst PK mod)
Cc1ccc(S(=O)(=O)N[C@@H]2COC(=O)C/C=C\[C@H](C)COC(=O)N[C@@H](C)C(=O)C/C=C\[C@H]2C)cc1	none (no result: Bst PK mod)
CSc1nnc(-c2cccs2)n1-c1ccccc1	HSD17B inh 31.6µM
O=C(c1cc(-c2cccc(O)c2)on1)N1CCOCC1	FLuc inh 12.6µM, ERK AVP block inconclusive (no result: Bst PK mod)
O=C(Nc1nc(-c2cccnc2)cs1)c1ccc(S(=O)(=O)N2CCOCC2)cc1	none
CC(C)(C)N1C(=O)[C@H]2[C@H]3[C@H](O)[C@H](O)C/C(=N/NC(=O)OCc4ccccc4)[C@@H]3CC[C@@H]2C1=O	none (no result: Bst PK mod)
O=c1cnnc(SCCc2ccccc2)[nH]1	FLuc inh inconclusive, ERK AVP block inconclusive, ALOX15 inhib 3.98µM, HSD17B inh 25.1µM
CCCCCCCCCCCCCCCC(=O)NC[C@@H](COP(=O)([O-])OCC[N+](C)(C)C)OCC	ERK AVP block inconclusive (no result: Bst PK mod)
O=c1cnc2cnc(N3CCOCC3)nc2n1Cc1ccc(F)cc1	ERK AVP block inconclusive, HSD17B inh inconclusive (no result: Bst PK mod)
COCCn1c(=O)[nH]c2cc(C(=O)OC)ccc2c1=O	HADH2 inh 3.16µM, HSD17B inh 25.1µM
COCCn1c(-c2cc(OC)c(OC)c(OC)c2)nc2nc3ccccc3nc21	none
Nc1nc(-c2ccc(Cl)cc2)cc(C(F)(F)F)n1	HSD17B inh inconclusive
Cc1ccc(C)n1-c1ccc(C(=O)N2CCOCC2)cc1	none
COC(=O)C/C=C\[C@@H](C)[C@@H]1C=C[C@H](OC(C)=O)[C@H](COC(C)=O)O1	none (no result: Bst PK mod)
Cn1c(=O)c(C(=O)COC(=O)c2cc(-c3ccco3)nc3ccccc23)c(N)n(Cc2ccccc2)c1=O	HSD17B inh inconclusive (no result: FLuc inh, HADH2 inh, Bst PK mod, ALOX15 inhib)
O=c1c(-c2cccs2)nc2cnc(N3CCNCC3)nc2n1-c1ccccc1	HSD17B inh 25µM (no result: Bst PK mod)
